Source: PubChem BioAssay
Compounds with a hit are over-represented: about 2.6% of the library has one in this group of screens.
TRPV1 ag – human TRPV1 agonism | activation, % at 8.33 µM | TRPV1-expressing cells, Fluo-8 calcium influx, agonist mode | Q8NER1 | hit rate 0.19% among 320,000 | AID 540275; in the data active means activation above about 80%; inconclusive means between about 30% and that limit; further: 0% is about no effect
Target sequence (Q8NER1 whole entry, looked up): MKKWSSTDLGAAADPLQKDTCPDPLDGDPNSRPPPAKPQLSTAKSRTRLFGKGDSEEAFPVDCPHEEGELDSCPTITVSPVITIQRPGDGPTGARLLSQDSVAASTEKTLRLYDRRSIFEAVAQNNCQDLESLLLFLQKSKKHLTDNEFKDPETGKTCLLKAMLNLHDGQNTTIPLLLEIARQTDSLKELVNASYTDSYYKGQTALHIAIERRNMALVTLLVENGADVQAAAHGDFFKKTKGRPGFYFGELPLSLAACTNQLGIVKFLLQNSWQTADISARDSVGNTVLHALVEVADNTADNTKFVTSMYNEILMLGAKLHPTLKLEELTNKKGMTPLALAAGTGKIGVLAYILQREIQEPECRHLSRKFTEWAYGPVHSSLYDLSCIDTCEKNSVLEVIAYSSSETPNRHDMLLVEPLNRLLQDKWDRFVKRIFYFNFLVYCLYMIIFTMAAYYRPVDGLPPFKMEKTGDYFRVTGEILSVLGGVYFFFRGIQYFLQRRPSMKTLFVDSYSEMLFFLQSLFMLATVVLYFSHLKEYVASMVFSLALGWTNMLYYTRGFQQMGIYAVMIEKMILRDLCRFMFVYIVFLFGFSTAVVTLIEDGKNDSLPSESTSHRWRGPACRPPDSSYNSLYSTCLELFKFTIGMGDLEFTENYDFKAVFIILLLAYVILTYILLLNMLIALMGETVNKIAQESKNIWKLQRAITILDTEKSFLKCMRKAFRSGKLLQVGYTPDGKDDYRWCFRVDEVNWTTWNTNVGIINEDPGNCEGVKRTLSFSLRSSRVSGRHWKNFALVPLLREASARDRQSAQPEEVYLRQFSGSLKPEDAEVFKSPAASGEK
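TRPV1-expressing cells were cultured overnight at 35.5C and loaded with Fluo-8 calcium dye for 40 to 90 min at room temperature. After a 10 s baseline, compound was added and calcium influx was read kinetically for 3 min (ex 480/em 520 nm).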
hERG WT inh – inhibitors of human wildtype KCNH2 potassium channel. U2OS, BacMam KCNH2, thallium flux FluxOr; active compounds read low. Q12809. activity change, % at 1.84 µM. hit rate 0.37% among 340,000. AID 720551;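 active means maximum activity change below -70%; inconclusive means maximum activity change between -70% and -50%; inactive means maximum activity change above -50%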; further: on the % scale 0 is the no-effect control and ±100 the full control effect
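U2OS cells were transduced with wild-type KCNH2 virus (2.03 x 10^8 / mL) for 4 h at room temperature, then cultured overnight at 37 C. Thallium flux was read with FluxOr dye. Rate constants were normalized to DMSO controls.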
ClpP mod – qHTS Assay for Activators of ClpP; purified B. subtilis ClpP, FRET peptide cleavage, 20 min; Potency, µM (doses to about 57.5 µM), for inactives: at the highest dose activity change, negative = active; hit rate 1.9% among 340,000; AID 651965, 2013; active means well fitted falling curve with a large enough effect; inconclusive means small, poorly fitted or top-dose-only effect; inactive means no such curve, though single readings can be large or run the other way; further: potency means the concentration at half of the fitted maximal effect; the source files actives as falling curves though it sought activators and does not explain the sign; nearly all actives have a fitted effect of over 65% in size
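FRET quenching reversal measured ClpP activation: 10 microg/mL B. subtilis ClpP at pH 8 with the FRET-FV decapeptide, read at 430 nm after 320 nm excitation. The 20-min minus 0-min signal was scaled between DMSO/no-enzyme wells and ADEP (5.8 microM final).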
KCNH2 3.1 block – KCNH2 3.1 (human) potassium channel inhibition | U2OS KCNH2 3.1, thallium flux FluxOr; active compounds read low | hit rate 0.95% among 340,000 | activity change, % (tested at about 1.8 µM);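 active means maximum activity change below -70%; inconclusive means maximum activity change from -70% to -50%; inactive means maximum activity change above -50%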;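 further: thallium influx rate constant from kinetic fluorescence after stimulation buffer; on the % scale 0 is the no-effect control and ±100 the full control effect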
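U2OS cells transduced with KCNH2 3.1 mutant virus (1.77 x 10^8 /mL, 4 h), plated overnight at 37 C, loaded 45 min with FluxOr dye plus Red40 quencher. Thallium flux rate constant from kinetic reads after stimulation buffer, normalised to controls.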
TRPV1 PAM – human TRPV1 potentiation | potentiation, % at 8.33 µM | TRPV1-expressing cells, Fluo-8 calcium influx, capsaicin EC20 potentiation | hit rate 0.02% among 320,000 | Q8NER1 | AID 540277; in the data active means potentiation above about 80%; inconclusive means between about 30% and that limit; further: 0% is about no effect
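Fluo-8 calcium influx in TRPV1-expressing cells, kinetic read (ex 480/em 520 nm). Compound added and read 3 min for agonist activity, followed by capsaicin at EC20 final and 2 min further read for enhancement.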
p53 reactivator – mutant p53 re-activation in reporter cells | AID 504706 | Potency, µM (titrated, usually from 92.2 µM), for inactives: at the top dose activity change, positive = activation, hits mostly activators | H1299 p53-A138V BP100-luciferase reporter, luminescence, 24 h | hit rate 0.063% among 320,000; active means well fitted activation curve with a large enough effect; inconclusive means small, poorly fitted or top-dose-only effect; inactive means no such curve, though single readings can be large or run the other way; further: potency means the concentration at half of the fitted maximal effect; % of control where 0% means no effect; nearly all actives have a fitted effect of over 45% in size
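H1299 (p53-null), stable ts p53-A138V + BP100-Luc; 1000 cells/well, Opti-MEM/10% FBS; cpd 4 pt, 1:5; 24 h, 37 deg C, 5% CO2; detection reagent 10 min RT; luminescence.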
An asterisk follows results filed as active; ? = inconclusive; / = not tested or not shown.

SMILES | TRPV1 ag | hERG WT inh | ClpP mod | KCNH2 3.1 block | TRPV1 PAM | p53 reactivator
Cc1c(C(=O)N(Cc2ccccc2F)C2CCS(=O)(=O)C2)oc2ccccc12 (configuration not stated) | / | / | 1% | / | / | /
CCOC(=O)C(=O)N(C)c1c(CC)nc2c(OCc3cccc(OC)c3)cccn12 | / | / | -5% | / | / | /
COc1ccccc1C(=O)Nc1ccc(C(=O)/C=C/c2cccs2)cc1 | 0 | 65 | 0% | -83* | -4 | 18%
CCOC(=O)N1CCN(c2nc(-c3cccc(OC)c3)cc(C(F)(F)F)n2)CC1 | 22 | -10 | 28µM* | 0 | -14 | -6%
CC(C)C[C@@H](CN1CCC[C@H]1CN1C(=O)C(=O)NC[C@@H]1Cc1ccccc1)N1C[C@H](Cc2ccccc2)N(CC2CCCCC2)C(=O)C1=O | / | / | 0% | / | / | /
CCOC(=O)C1CCN(c2nc3c(S(=O)(=O)c4ccccc4)nnn3c3ccsc23)CC1 | / | / | -88% | / | / | /
COc1ccc(-n2nc3ccc(N)cc3n2)cc1Cl | -4 | 1 | 3% | -16 | -9 | /
COc1ccccc1/C=C(/NC(=O)c1ccccc1)C(=O)NCCCn1ccnc1 | -2 | 15 | -2% | -5 | 2 | 11%
COc1cc(C=NNC(=O)c2ccccc2-n2cccc2)ccc1O | / | 0 | 20µM* | 11 | / | -5%
COc1ccc(-c2cc3ccccc3n2CC(O)Cn2nc(C)cc2C)cc1 (configuration not stated) | 18 | 0 | 22µM* | 2 | -6 | 3%
O=C(Nc1ccon1)C1CCN(S(=O)(=O)c2cccs2)CC1 | ? | 3 | 25µM* | 10 | -7 | -5%
CC(C)c1ccccc1NC(=O)CN(c1ccccc1)S(=O)(=O)N(C)C | / | / | 0% | / | / | /
O=C(O)CC1S/C(=N\N=C2CCCCCC2)N(c2ccccc2)C1=O (configuration not stated) | 0 | -104* | / | 15 | -6 | 0%
Fc1ccc(CNc2ncnc3c2cnn3-c2ccccc2)cc1 | 3 | 4 | 35µM* | -3 | 7 | /
COc1cc2c(cc1OC)-c1cc(NCc3ccccn3)nc(=O)n1CC2 | -1 | 7 | 28µM* | 0 | 3 | -12%
CCC(Sc1nncn2c1cc1oc(C)cc12)C(=O)Nc1ccc(F)cc1 (configuration not stated) | / | / | 9% | / | / | /
N#Cc1ccc(N2C(=O)[C@@H]3C(C(=O)c4cnccn4)=NN[C@@H]3C2=O)cc1 | / | 2 | / | -10 | / | -1%
Cc1ccc(NC(=O)N2CCC(C(=O)c3ccc(F)cc3)CC2)cc1 | ? | 1 | / | 16 | 8 | 6%
CCCCNc1c(-c2cccnc2)nc2nc(C)cc(C)n12 | / | / | -7% | / | / | /
COc1ccc(C(=O)Nc2ccc(NC(=O)c3cccs3)c(OC)c2)cc1Cl | 2 | 2 | -1% | -83* | -7 | -6%
Cn1c2ccccc2c2cc(/C=N/NC(=O)c3cc(O)cc(O)c3)ccc21 | 1 | -23 | 4% | -2 | 1 | -11%
O=C(NCCc1ccccc1)c1ccc(CS(=O)(=O)Cc2ccccc2Cl)o1 | / | / | 0% | / | / | /
COc1cccc(CNC(=O)CSc2nc(=O)n(Cc3ccncc3)c3c2CCC3)c1 | -2 | -7 | 13µM* | 3 | -30 | 1%
COC(=O)c1c(N)sc(Cc2ccccc2)c1C | 0 | 1 | 1% | -103* | 16 | -2%
CCOC(=O)c1nc2cc3n(c(CC(C)C)c-2c1C)CC(C)=C3C | 1 | -3 | 28µM* | -11 | -9 | -1%
SMILES | TRPV1 ag | hERG WT inh | ClpP mod | KCNH2 3.1 block | TRPV1 PAM | p53 reactivator
COc1cccc(NC(=O)c2oc3ccc(S(=O)(=O)N(C)C4CCCCC4)cc3c2C)c1 | / | / | 25µM* | / | / | /
CCCSc1nc2sc3c(c2c(=O)n1-c1ccc(C)c(Cl)c1)CCN(C(C)=O)C3 | / | / | -6% | / | / | /
c1ccc(COc2ccc(OCCCCN3CCCC3)cc2)cc1 | 1 | 58 | -1% | -21 | 3 | 11µM*
O=C(OCC(=O)N1CCN(C(=O)COC(=O)c2ccccc2NCCO)CC1)c1ccccc1NCCO | / | 1 | 4% | 5 | / | /
CCCCNC(=O)CN1C(=O)c2c(c3ccccc3n2C)C1c1ccc(OC)cc1 (configuration not stated) | / | / | 32µM* | / | / | /
CCOc1ccc(CNC(=O)c2cnc3sc(N(CC)CC)nn3c2=O)cc1 | / | / | 1% | / | / | /
